Test results as given in PubChem BioAssay (NCI).
About 79,000 compounds went through this panel and 15% of them were active in at least one assay; those are over-represented in the sample as a whole. Activity calls are given as the source filed them. Rule as the data show it: active = growth inhibition above about 70%; inactive = the rest.

How the values were obtained:
[1] = NCI Yeast Anticancer Drug Screen. Data for the rad52 strain (AID 147);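 also: 0% = growth of vehicle-treated control cultures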; settings: S. cerevisiae rad52 mutant growth inhibition, stronger effect = higher value
Outline: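 Compounds are applied to a genetically defined yeast strain lacking normal DNA damage repair, and inhibition of growth is expressed relative to cultures given vehicle only.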

[2] = NCI Yeast Anticancer Drug Screen. Data for the wt1 strain (AID 149);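 also: 0% = growth of vehicle-treated wt1 cultures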; settings: S. cerevisiae wt1 strain (SPY 50644) growth inhibition, stronger effect = higher value
Outline: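 Vehicle-normalised growth inhibition; strain wt1; compound exposure.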

[3] = NCI Yeast Anticancer Drug Screen. Data for the rad50EPP+ strain (AID 151);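 also: 0% = growth of vehicle-treated control cultures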; settings: S. cerevisiae rad50 mutant strain, stronger effect = higher value
Outline: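 Compounds were applied to the rad50EPP+ yeast strain, which bears a defined DNA repair alteration, and growth inhibition was determined relative to vehicle-treated cultures.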

[4] = NCI Yeast Anticancer Drug Screen. Data for the rad50 strain (AID 155);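 also: 0% = growth of vehicle-only cultures of the same strain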; settings: S. cerevisiae rad50 strain growth inhibition, stronger effect = higher value
Outline: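 A DNA repair-deficient yeast mutant serves as the test organism; compound-induced growth inhibition is calculated against vehicle-treated cells.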

[5] = NCI Yeast Anticancer Drug Screen. Data for the rad14 strain (AID 159);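 also: 0% = growth of vehicle-treated control cultures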; settings: S. cerevisiae rad14 strain growth inhibition, stronger effect = higher value
Outline: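 Vehicle-treated cultures served as the baseline for growth inhibition of a DNA repair-mutant yeast strain exposed to each compound.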

[6] = NCI Yeast Anticancer Drug Screen. Data for the sgs1 mgt1 strain (AID 161);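 also: 0% = growth of cultures given vehicle only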; settings: S. cerevisiae sgs1 mgt1 strain, stronger effect = higher value
Outline: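 Genetically altered yeast, compound exposure, growth inhibition relative to vehicle.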

[7] = NCI Yeast Anticancer Drug Screen. Data for the CLN2oe strain (AID 163);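 also: 0% = growth of vehicle-only control cultures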; settings: S. cerevisiae CLN2oe strain, stronger effect = higher value
Outline: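 Growth of a genetically modified yeast strain is measured after compound exposure and compared with cultures given vehicle alone.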

[8] = NCI Yeast Anticancer Drug Screen. Data for the cln2 rad14 strain (AID 165);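 also: 0% = growth equal to vehicle treated cultures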; settings: S. cerevisiae cln2 rad14 strain, stronger effect = higher value
Outline: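 Compounds are applied to the cln2 rad14 yeast strain, and growth is then compared with that of vehicle-treated cultures to give inhibition.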

[9] = NCI Yeast Anticancer Drug Screen. Data for the bub3 strain (AID 167); settings: S. cerevisiae bub3 mutant strain, stronger effect = higher value
Outline: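 Inhibition values come from growth of compound-treated mutant yeast normalised to vehicle-treated controls.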

[10] = NCI Yeast Anticancer Drug Screen. Data for the wt2 strain (AID 169);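 also: 0% = growth of vehicle-treated yeast cultures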; settings: S. cerevisiae wt2 strain growth inhibition, stronger effect = higher value
Outline: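 This strain belongs to a panel of yeast strains with defined genetic alterations in DNA damage repair or cell cycle control. Compounds are applied, and growth inhibition is measured against vehicle-treated cultures.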

[11] = NCI Yeast Anticancer Drug Screen. Data for the mlh1 strain (AID 171);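 also: 0% = growth of vehicle-treated control cultures of the same strain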; settings: S. cerevisiae mlh1 strain growth inhibition, stronger effect = higher value
Outline: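 Growth of the mutant yeast strain after compound exposure, expressed as inhibition relative to vehicle-only controls.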

[12] = NCI Yeast Anticancer Drug Screen. Data for the sgs1 strain (AID 173);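 also: 0% = growth of vehicle-only control cultures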; settings: S. cerevisiae sgs1 mutant, stronger effect = higher value
Outline: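 Growth of a yeast strain bearing a defined genetic alteration is measured after compound treatment. Inhibition is expressed relative to vehicle-only controls.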

[13] = NCI Yeast Anticancer Drug Screen. Data for the mlh1 rad18 strain (AID 175); settings: S. cerevisiae mlh1 rad18 strain growth inhibition, stronger effect = higher value
Outline: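 Read-out is yeast growth inhibition, calculated against vehicle-only controls. The compound was applied to a strain engineered with DNA damage repair alterations.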

[14] = NCI Yeast Anticancer Drug Screen. Data for the rad18 strain (AID 177); settings: S. cerevisiae rad18 mutant growth inhibition, stronger effect = higher value
Outline: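 Growth of the mutant yeast strain after compound exposure, normalised to vehicle-only cultures.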

[15] = at 5.0 µM (retest, dose inferred, filed as 0.5)
[16] = at 50.0 µM (retest, dose inferred, filed as 5.0)

Measured: growth inhibition

O=S(=O)(O)c1ccc(Cl)cc1.[Cd]
active: [2]; at 100.0 µM 73% | [3]; at 100.0 µM 75% | [4]; at 33.0 µM 73% | [4]; at 100.0 µM 84% | [5]; at 33.0 µM 71% | [5]; at 100.0 µM 86% | [11]; at 100.0 µM 82%
inactive: [1]; at 1.2 µM 3% | [1]; at 3.7 µM 9% | [1]; at 11.0 µM 35% | [1]; at 33.0 µM 50% | [1]; at 100.0 µM 66% | [2]; at 1.2 µM 2% | [2]; at 3.7 µM 11% | [2]; at 11.0 µM 25% | [2]; at 33.0 µM 55% | [3]; at 1.2 µM 9% | [3]; at 3.7 µM 14% | [3]; at 11.0 µM 23% | [3]; at 33.0 µM 56% | [4]; at 1.2 µM -2% | [4]; at 3.7 µM 15% | [4]; [15] 25% | [4]; at 11.0 µM 47% | [4]; [16] 46% | [4]; at 50.0 µM 57.1% | [5]; at 1.2 µM -2% | [5]; at 3.7 µM 18% | [5]; at 11.0 µM 48% | [6]; [15] 23% | [6]; [16] 53% | [6]; at 50.0 µM 50.5% | [7]; at 1.2 µM -18% | [7]; at 3.7 µM -17% | [7]; at 11.0 µM -6% | [7]; at 33.0 µM 8% | [7]; at 100.0 µM 20% | [8]; [15] 8% | [8]; [16] 11% | [8]; at 50.0 µM 21.4% | [9]; at 1.2 µM -8% | [9]; at 3.7 µM 8% | [9]; [15] -6% | [9]; at 11.0 µM 6% | [9]; at 33.0 µM 19% | [9]; [16] 27% | [9]; at 50.0 µM 2.7% | [9]; at 100.0 µM 30% | [10]; at 1.2 µM 2% | [10]; at 3.7 µM 11% | [10]; at 11.0 µM 20% | [10]; at 33.0 µM 32% | [10]; at 100.0 µM 44% | [11]; at 1.2 µM -1% | [11]; at 3.7 µM 7% | [11]; at 11.0 µM 17% | [11]; at 33.0 µM 50% | [12]; at 1.2 µM 2% | [12]; at 3.7 µM 10% | [12]; at 11.0 µM 17% | [12]; at 33.0 µM 29% | [12]; at 100.0 µM 44% | [13]; [15] 24% | [13]; [16] 47% | [13]; at 50.0 µM 59% | [14]; at 1.2 µM 0% | [14]; at 3.7 µM 8% | [14]; at 11.0 µM 23% | [14]; at 33.0 µM 44% | [14]; at 100.0 µM 51%
